Laboratory results: PubChem BioAssay
The source made the active and inactive calls.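 Rule for the calls, unless noted: active = z-score of at least 1.8 in each of two replicates, scored against plate mean and spread of sample wells; inactive = the rest.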

What was measured:
[1] = system: Aerobactin synthetase IucA (Klebsiella pneumoniae); assay: IucA aerobactin synthetase inhibitors, biochemical, Tocris library, absorbance (AID 1345561; call rule not given here;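 note: 100% = enzyme without compound and 0% = no enzyme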); details: purified IucA enzyme assay, absorbance (OD) read-out; stronger effect = lower value;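 tested at 8 µM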
[2] = sensitizers of A549 cells to miR-34 induction, primary screen, imaging, A549 dox-inducible miR-34, nuclei and caspase counts (AID 1347080;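 active = compounds whose cell count with miR-34 switched on is under 0.7 times the count with it off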); details: A549 miR-34 inducible, Hoechst nuclei count, 48 h
[3] = viability rescue of complex I mutant cybrids, primary screen, cell-based, galactose medium, ATP luminescence (AID 1645843); details: complex I mutant cybrid cells, 72 h, stronger effect = higher value;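 note: positive z means more ATP and so rescue of galactose-driven cybrid death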
[4] = stronger effect = lower value, cell number ratio, induced over uninduced
[5] = measured here: relative caspase fold change +Dox/-Dox
[6] = measured here: total cells with miR-34 induction, stronger effect = lower value
[7] = measured here: total cells without miR-34 induction

Question: For `CN=C1C=C2C(=NC=NC2=Nc2cccc(Br)c2)C=N1`, which remaining activity [1] is on record?
Answer: 82.7% (inactive)

Question: What about the fold change [2, 4] of the same compound?
Answer: 0.699 (active)

Question: And the fold change [2, 5]?
Answer: 1.7

Question: And the cell count [2, 6]?
Answer: 942

Question: And the cell count [2, 7]?
Answer: 1350

Question: What about the z-score [3] of the same compound?
Answer: -0.675 (inactive)

Question: Which remaining activity [1] does the source give for `COC(=O)[C@H]1C2C[C@H]3c4[nH]c5ccccc5c4CCN3C[C@H]2CC[C@@H]1O` (stereo partly drawn) here?
Answer: 106% (inactive)

Question: And the fold change [2, 4]?
Answer: 0.968 (inactive)

Question: What about the fold change [2, 5] of the same compound?
Answer: 0.826

Question: What about the cell count [2, 6] of the same compound?
Answer: 8540

Question: And the cell count [2, 7]?
Answer: 8820

Question: What about the z-score [3] of the same compound?
Answer: -0.115 (inactive)

Question: What does the source list for `OC[C@H]1O[C@@H](n2cnc3c(NC4CCCC4)nc(Cl)nc32)[C@H](O)[C@@H]1O`?
Answer: remaining activity [1]: 122% (inactive); fold change [2, 4]: 0.891 (inactive); fold change [2, 5]: 0.662; cell count [2, 6]: 8890; cell count [2, 7]: 9980; z-score [3]: 0.55 (inactive)

Question: Which remaining activity [1] does the source give for `CC(=O)NCCc1c(Cc2ccccc2)[nH]c2ccccc12` here?
Answer: 105% (inactive)

Question: What about the fold change [2, 4] of the same compound?
Answer: 1.03 (inactive)

Question: What about the fold change [2, 5] of the same compound?
Answer: 0.867

Question: What about the cell count [2, 6] of the same compound?
Answer: 7430

Question: And the cell count [2, 7]?
Answer: 7230

Question: And the z-score [3]?
Answer: 0.025 (inactive)

Question: Which results are given for `c1ccc(N2CCN(CCCOc3ccc4c(c3)OCO4)CC2)cc1`?
Answer: remaining activity [1]: 103% (inactive); fold change [2, 4]: 0.912 (inactive); fold change [2, 5]: 0.762; cell count [2, 6]: 8370; cell count [2, 7]: 9180; z-score [3]: 0.385 (inactive)

Question: Which remaining activity [1] does the source give for `N#Cc1ccc(NCCNCC(=O)N2CCC[C@H]2C#N)nc1` here?
Answer: 110% (inactive)

Question: What about the fold change [2, 4] of the same compound?
Answer: 0.825 (inactive)

Question: And the fold change [2, 5]?
Answer: 2.19

Question: And the cell count [2, 6]?
Answer: 8330

Question: And the cell count [2, 7]?
Answer: 10100

Question: And the z-score [3]?
Answer: 0.41 (inactive)

Question: With `CC1(C)C[C@@H]1C(=O)N/C(=C\CCCCSC[C@@H](N)C(=O)O)C(=O)O` as the compound, how does the remaining activity [1] read?
Answer: 102% (inactive)

Question: And the fold change [2, 4]?
Answer: 0.976 (inactive)

Question: And the fold change [2, 5]?
Answer: 1.46

Question: And the cell count [2, 6]?
Answer: 9200

Question: What about the cell count [2, 7] of the same compound?
Answer: 9420

Question: And the z-score [3]?
Answer: -0.005 (inactive)

Question: Which results are given for `COc1cccc(CCc2ccccc2OCC[C@@H]2C[C@@H](O)CN2C)c1`?
Answer: remaining activity [1]: 109% (inactive); fold change [2, 4]: 1.04 (inactive); fold change [2, 5]: 0.632; cell count [2, 6]: 7340; cell count [2, 7]: 7050; z-score [3]: -0.705 (inactive)

Question: For `Cn1cccc1/C=C1\C(=O)NC(=O)c2ccccc21`, which remaining activity [1] is on record?
Answer: 129% (inactive)

Question: And the fold change [2, 4]?
Answer: 0.918 (inactive)

Question: And the fold change [2, 5]?
Answer: 1.16

Question: And the cell count [2, 6]?
Answer: 8530

Question: And the cell count [2, 7]?
Answer: 9300

Question: And the z-score [3]?
Answer: -0.415 (inactive)

Question: For `C=CCNC(=O)c1cc([N+](=O)[O-])cc2c(=O)[nH]c(Nc3ccc(Cl)c(Cl)c3)nc12`, which remaining activity [1] is on record?
Answer: 116% (inactive)

Question: And the fold change [2, 4]?
Answer: 0.926 (inactive)

Question: And the fold change [2, 5]?
Answer: 0.827

Question: What about the cell count [2, 6] of the same compound?
Answer: 8840

Question: What about the cell count [2, 7] of the same compound?
Answer: 9550

Question: And the z-score [3]?
Answer: -0.09 (inactive)

Question: Which results are given for `COc1cc2c(cc1OC)-c1cc3nc4ccccc4nc3n1C(C)(C)C2`?
Answer: remaining activity [1]: 119% (inactive); fold change [2, 4]: 1.11 (inactive); fold change [2, 5]: 0.782; cell count [2, 6]: 4000; cell count [2, 7]: 3590; z-score [3]: -0.79 (inactive)

Question: Which remaining activity [1] does the source give for `c1ccc(C(O[C@@H]2CCCN(CCc3ccc4c(c3)OCO4)C2)c2ccccc2)cc1` here?
Answer: 119% (inactive)

Question: What about the fold change [2, 4] of the same compound?
Answer: 0.989 (inactive)

Question: And the fold change [2, 5]?
Answer: 1.1

Question: And the cell count [2, 6]?
Answer: 8350

Question: And the cell count [2, 7]?
Answer: 8440

Question: And the z-score [3]?
Answer: -0.585 (inactive)

Question: What does the source list for `CCCCc1nc2ccn(CC(=O)N(C)C)c(=O)c2n1Cc1ccc(-c2ccccc2-c2nn[nH]n2)cc1`?
Answer: remaining activity [1]: 111% (inactive); fold change [2, 4]: 1.01 (inactive); fold change [2, 5]: 0.927; cell count [2, 6]: 8240; cell count [2, 7]: 8192; z-score [3]: -0.18 (inactive)

Question: For `N[C@H](C(=O)O)c1ccc(C(=O)O)c(C(=O)O)c1`, which remaining activity [1] is on record?
Answer: 126% (inactive)

Question: What about the fold change [2, 4] of the same compound?
Answer: 0.986 (inactive)

Question: What about the fold change [2, 5] of the same compound?
Answer: 0.559

Question: What about the cell count [2, 6] of the same compound?
Answer: 9860

Question: And the cell count [2, 7]?
Answer: 10000

Question: What about the z-score [3] of the same compound?
Answer: -0.145 (inactive)

Question: For `CN1Cc2c(C(=O)OC(C)(C)C)ncn2-c2ccsc2C1=O`, which remaining activity [1] is on record?
Answer: 105% (inactive)

Question: And the fold change [2, 4]?
Answer: 0.89 (inactive)

Question: And the fold change [2, 5]?
Answer: 1.34

Question: What about the cell count [2, 6] of the same compound?
Answer: 7080

Question: What about the cell count [2, 7] of the same compound?
Answer: 7950

Question: What about the z-score [3] of the same compound?
Answer: 0.15 (inactive)

Question: With `O=c1[nH]ccc2c(S(=O)(=O)N3CCCNCC3)cccc12` as the compound, how does the remaining activity [1] read?
Answer: 105% (inactive)

Question: What about the fold change [2, 4] of the same compound?
Answer: 0.922 (inactive)

Question: And the fold change [2, 5]?
Answer: 0.813

Question: What about the cell count [2, 6] of the same compound?
Answer: 9480

Question: And the cell count [2, 7]?
Answer: 10300

Question: And the z-score [3]?
Answer: -0.145 (inactive)

Question: Which results are given for `Clc1cccc(C=NC=Nc2cccc(Cl)c2)c1`?
Answer: remaining activity [1]: 117% (inactive); fold change [2, 4]: 0.902 (inactive); fold change [2, 5]: 0.788; cell count [2, 6]: 8200; cell count [2, 7]: 9090; z-score [3]: 0.99 (inactive)

Question: What does the source list for `N=C(N)S/C=C\C(=O)O`?
Answer: remaining activity [1]: 104% (inactive); fold change [2, 4]: 0.952 (inactive); fold change [2, 5]: 0.563; cell count [2, 6]: 8330; cell count [2, 7]: 8750; z-score [3]: -0.28 (inactive)
